PubChem BioAssay AID1851 (National Center for Advancing Translational Sciences (NCATS), 2009)
“And” between values parts separate entries of the source, which are not always exact repeats. Equal entries are not always repeated. The whole screen tested about 16,000 compounds, of which about 5,100 (32%) were called active. Roughly 25% stayed inconclusive and do not appear here. Calls follow the shape of the dose curve; as a rule, active = well fitted curve in the direction sought with a large enough effect; inconclusive = small, poorly fitted or top-dose-only effect, or effect the other way; inactive = no such curve, though single readings can be large or run the other way. This is one part of the list.

target: Cytochrome P450 3A4 (Homo sapiens) (UniProt P08684); test: Cytochrome panel assay with activity outcomes; details: recombinant CYP, pro-luciferin dealkylation, luminescence, p450-cyp3a4; series mostly up to 57.1 µM; activity, negative = inhibition: at the top concentration
% is scaled to controls: 0 for no effect and ±100 for the full control effect.

Cytochrome P450 3A4 (Homo sapiens), sequence (P08684 whole entry, looked up): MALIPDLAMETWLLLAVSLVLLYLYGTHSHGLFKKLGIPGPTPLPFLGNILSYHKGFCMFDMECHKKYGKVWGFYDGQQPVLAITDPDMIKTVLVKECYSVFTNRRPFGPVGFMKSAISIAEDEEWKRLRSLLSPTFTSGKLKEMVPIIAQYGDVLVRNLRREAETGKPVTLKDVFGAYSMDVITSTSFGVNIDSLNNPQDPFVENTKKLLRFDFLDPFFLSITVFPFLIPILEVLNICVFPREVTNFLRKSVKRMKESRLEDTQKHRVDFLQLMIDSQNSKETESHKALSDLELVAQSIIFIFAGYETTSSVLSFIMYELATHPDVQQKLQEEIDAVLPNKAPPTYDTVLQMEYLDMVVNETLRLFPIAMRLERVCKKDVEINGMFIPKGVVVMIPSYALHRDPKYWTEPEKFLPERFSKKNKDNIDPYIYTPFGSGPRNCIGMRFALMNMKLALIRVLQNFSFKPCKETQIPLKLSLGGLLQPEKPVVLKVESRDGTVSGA

SMILES | activity, negative = inhibition | AC50
COc1cc(/C=C2/C(=N)N3C=CSC3=NC2=O)ccc1OCCCOc1c(C)cccc1C |  | 20 µM (active)
O=C(Cc1ccc2c(c1)CCCC2)Nc1ccccc1Br | -11.4% (inactive) | 
CC(C)Oc1cccc(-n2c(CCc3c[nH]c4ccc(Br)cc34)nc3ccccc3c2=O)c1 |  | 3.98 µM (active)
Cc1cc(NC(=O)CN2C(=O)NC(C)(c3ccc(OC(F)F)cc3)C2=O)no1 (stereo not given) | -24.5% (inactive) | 
O=C(O)CSc1ncnc2sc3c(c12)CCC3 | -26% (inactive) | 
COc1ccc(NC(=O)C(c2ccc(OC)cc2)N(C)C(=O)CNC(C)=O)cc1 (stereo not given) | -11.9% (inactive) | 
Cc1ccc(C)c(NC(=O)Cn2nnc(C(=O)NCc3cccs3)c2N)c1 | -15.7% (inactive) | 
O=C1C2C3c4ccccc4C(c4ccccc43)C2C(=O)N1c1nc(-c2ccccc2)cs1 (stereo not given) | 0.59% [at 2.29 µM] (inactive) | 
CCn1c(-c2ccccc2Cl)nn(CC(=O)Nc2cc(Cl)ccc2Cl)c1=S |  | 5.01 µM (active)
N[C@@H](CS(=O)O)C(=O)O | -3.74% (inactive) | 
CCCC[C@@H]1C[C@H]1C(NC(=O)c1ccco1)c1ccc(Cl)cc1 (stereo not given in full) |  | 7.94 µM (active)
Cc1noc(C)c1C(=O)N1CCC[C@@]2(CCN(C(=O)Nc3cccc(F)c3)C2)C1 |  | 5.01 µM (active)
C=CCSc1nc(Oc2ccccc2)c2sccc2n1 |  | 10 µM (active)
COc1cccc(Nc2nc(-c3ccc(O)cc3)cs2)c1 |  | 7.08 µM (active)
COc1cc(/C=N/Nc2snc(SC)c2C#N)cc(OC)c1OC |  | 7.94 µM (active)
COC(=O)C1CC1C(NC(=O)[C@@H]1CCCN1)c1ccccc1 (stereo not given in full) |  | 12.6 µM (active)
CCN1CCN(C(=O)CCc2nc3ccccc3c(=O)[nH]2)CC1 | -10.4% (inactive) | 
CCCCOC(=O)CSCC(=O)Nc1cc(C)on1 | -0.1% [at 11.4 µM] (inactive) | 
Cc1cc(=O)oc(C)c1C(=O)NCc1ccccc1 | 0.149% [at 2.29 µM] (inactive) | 
Cc1ccc(/C(O)=C2/C(=O)C(=O)N(CCCn3ccnc3)C2c2ccccn2)cc1 (stereo not given) | -23.3% (inactive) | 
Cn1c(=O)c(C(=O)CN2CCOCC2)c(N)n(Cc2ccccc2)c1=O | -17.4% (inactive) | 
NCCSS(=O)(=O)CCN | 5.43% [at 11.4 µM] (inactive) | 
COc1c(Cl)cc(Cl)cc1CNCCNCCO | -7.63% (inactive) | 
C[C@@H]1CC[C@@H]2C(=O)N3[C@@H](CC[C@@H](C)[C@@H]3c3ccc(-c4ccco4)cc3)C(=O)N2[C@H]1c1ccc(-c2ccco2)cc1 | -15.7% [at 11.4 µM] (inactive) | 
Cc1ccc(/C=N/NC(=O)CSc2nc3ccccc3n2C)s1 | -26.5% [at 2.29 µM] (inactive) | 

SMILES | activity, negative = inhibition | AC50
CSc1nc(N)nc(SCC(=O)Nc2ccc(Cl)cc2)c1C#N | 6.12% (inactive) | 
Cc1ccc(C(C2C(=O)CC(C)(C)CC2=O)C2C(=O)CC(C)(C)CC2=O)s1 | -24% (inactive) | 
CCc1ccc(OCC(=O)NNC(=O)CSc2ncnc3sc(C)c(C)c23)cc1 | 1.75% [at 0.457 µM] (inactive) | 
Cc1sc2nc(SCc3nc(-c4cccs4)no3)n(-c3ccccc3)c(=O)c2c1C | -1.01% (inactive) | 
Cc1cccc(N2CCN(CC(=O)Nc3ccc(-n4cnnn4)cc3)CC2)c1C | -1.5% (inactive) | 
N[C@@H](C(=O)O)[C@H](CC(=O)O)c1ccc(Cl)cc1 | -10.4% (inactive) | 
Cc1ccc(CSc2nc3c(c(SCC(=O)O)n2)CCCC3)cc1 | 8.65% (inactive) | 
CC1CC(=O)c2cnc(N)nc2C1 (stereo not given) | 6.35% (inactive) | 
CCOc1cc(/C=C2/C(=N)N3C=CSC3=NC2=O)ccc1OCCCOc1ccccc1C |  | 15.8 µM (active)
CCc1ccc2c(c1)c(N=NC1=NC(=O)CS1)c(O)n2CC | -22.3% (inactive) | 
COC(=O)C1CCC(C)(C(=O)Nc2ccccc2)C1(C)C (stereo not given) | -9.58% [at 11.4 µM] (inactive) | 
CO[C@H]1COC(=O)[C@@H](CCSC)NC(=O)C/C=C\[C@@H](C)[C@H](OC)COC(=O)[C@@H](OCc2ccccc2)/C=C\[C@@H]1C | -27.8% [at 11.4 µM] (inactive) | 
CCC(=O)NNc1cc(=O)c2c(=O)n(C)c(=O)n(C)c2[nH]1 | 1.3% [at 2.29 µM] (inactive) | 
N/C(=N\OC(=O)Cc1ccc(Cl)cc1)c1cccnc1 |  | 0.794 µM (active)
COc1cccc(Cn2c(=O)c(-c3cc(F)cc(F)c3)nc3cnc(N4CCNCC4)nc32)c1 |  | 25.1 µM (active)
C[N+](C)(C)c1ncnc2c1ncn2[C@@H]1CCCCO1 | -9.49% [at 11.4 µM] (inactive) | 
O=C(CCN1C(=O)/C(=C/c2cccc(Br)c2)SC1=S)NNC(=O)c1cccnc1 |  | 3.16 µM (active)
Cc1ccccc1C(=O)NNC(=O)c1ccoc1C | -11.1% (inactive) | 
O=c1c(-c2cc(F)cc(F)c2)nc2cncnc2n1-c1ccccc1 | -35.4% (inactive) | 
Cc1cc(Cc2cc(C)cc(C(C)(C)C)c2O)c(O)c(Cc2cc(C)cc(C(C)(C)C)c2O)c1 | -19.8% [at 11.4 µM] (inactive) | 
CC(C)OCCCN1C(=O)c2ccccc2C1C(=O)NC1CCCCC1 (stereo not given) |  | 12.6 µM (active)
CC1CC/C(=C\c2ccc3c(c2)OCO3)C(=O)/C1=C/c1ccc2c(c1)OCO2 (stereo not given) |  | 1.58 µM (active)
CCc1ccc(NC(=O)C2CCN(S(=O)(=O)c3c(C)[nH]c(=O)[nH]c3=O)CC2)cc1 | -15.2% (inactive) | 
C=Cc1c(C)c2cc3[nH]c(cc4nc(cc5nc(cc1[nH]2)C(C)=C5CCC(=O)O)C(CCC(=O)O)=C4C)c(C)c3C=C | -10.4% (inactive) | 
CS(=O)(=O)N1CCC2(CC1)CN(C(=O)Nc1ccccc1)C2 | -13% (inactive) | 

SMILES | activity, negative = inhibition | AC50
O=C(c1ccc(Br)cc1)c1cc([N+](=O)[O-])ccc1N1CCCCC1 |  | 3.55 µM (active)
O=c1c(-c2ccccc2)nc2cncnc2n1-c1ccccc1 | -27.5% (inactive) | 
COc1ccc2[nH]cc(CCNc3ccnc(-c4ccc(N(C)C)cc4)n3)c2c1 |  | 5.01 µM (active)
Cc1ccc(=O)n(-c2ccccc2)c1 | -17.9% (inactive) | 
O=C(Cn1cnc([N+](=O)[O-])n1)N/N=C/c1ccccc1O | -18.9% (inactive) | 
O=C(CSc1nc2ccccc2o1)N1c2ccccc2Sc2ccc(Cl)cc21 |  | 8.91 µM (active)
COc1ncc2nc(-c3ccc(Cl)cc3)c(=O)n(-c3ccccc3)c2n1 | 11.2% (inactive) | 
CC(=O)Nc1c(I)c(C(=O)N[C@H]2[C@@H](O)[C@H](O)[C@H](CO)O[C@@H]2O)c(I)c(N(C)C(C)=O)c1I | -2.58% [at 25.6 µM] (inactive) | 
c1ccc2sc(SCSc3nc4ccccc4s3)nc2c1 |  | 3.16 µM (active)
COc1ccccc1NC(=O)CN1CCN(C2c3ccccc3-c3ccccc32)CC1 |  | 12.6 µM (active)
COc1cccc(-c2nccc(-n3ccnc3)n2)c1 |  | 1 µM (active)
COc1ccc(CONS(=O)(=O)c2ccc(NC(C)=O)cc2)cc1Cl |  | 3.16 µM (active)
Cc1cc(C)n2c(SCC(=O)N(C)C3CCS(=O)(=O)C3)nnc2n1 (stereo not given) | -7.37% (inactive) | 
COc1ccccc1CNC(=O)c1cc2c(C)nn(Cc3ccc(F)cc3)c2s1 |  | 2.82 µM (active)
Cc1nc2cnc(Oc3ccccc3)nc2n(Cc2cccs2)c1=O |  | 10 µM (active)
Cc1nc2cnc(N3CCNCC3)nc2n(Cc2cccs2)c1=O |  | 3.16 µM (active)
O=C(CSc1nnc(CNc2ccccc2)o1)N1CCCc2ccccc21 |  | 8.91 µM (active)
CCOc1ccc(NC(=S)NC(=O)/C=C/c2ccc(C)cc2)c([N+](=O)[O-])c1 | 5.31% (inactive) | 
CCNc1ncc2nc(CCc3ccccc3)c(=O)n(Cc3ccc(F)cc3)c2n1 |  | 2.51 µM (active)
COC(=O)c1c(NC(=O)CC2Nc3ccccc3NC2=O)sc(C)c1C (stereo not given) |  | 3.55 µM (active)
CC(C)(C)c1ccc(OCC(=O)NNC(=O)Cc2cccs2)cc1 |  | 3.98 µM (active)
O=C(CCn1nc(-c2ccc(Cl)cc2)c2ccccc2c1=O)NCCN1CCOCC1 |  | 7.08 µM (active)
N#Cc1c(N)nc2c(c1-c1cccc(O)c1)CCCCCC2 |  | 4.47 µM (active)
CC12CCC(C(=O)O)(C/C1=N\O)C2(C)C (stereo not given) | -2.34% (inactive) | 
O=c1oc2cc(Oc3c([N+](=O)[O-])cc(C(F)(F)F)cc3[N+](=O)[O-])ccc2c2c1CCCC2 |  | 14.1 µM (active)

SMILES | activity, negative = inhibition | AC50
Cc1ccc(NC(=O)/C(=C\c2ccc3c(c2)OCO3)NC(=O)c2ccco2)cc1 |  | 2.51 µM (active)
CS(=O)(=O)Nc1cccc(-c2ccc3ncnc(Nc4ccccc4)c3c2)c1 |  | 10 µM (active)
CCOc1cccc(/C(O)=C2/C(=O)C(=O)N(Cc3cccnc3)C2c2ccco2)c1 (stereo not given) |  | 12.6 µM (active)
O=c1c2c(-c3cccs3)csc2ncn1-c1ccc(Br)cc1 | -3.71% [at 2.29 µM] (inactive) | 
CCc1ccccc1NC(=O)c1ccc(F)c(S(=O)(=O)N2CCC(C(N)=O)CC2)c1 |  | 15.8 µM (active)
Cc1cccc(CNc2ncncc2-c2cccc(NS(C)(=O)=O)c2)c1 |  | 0.158 µM (active)
CCOC(=O)N1CCN(c2c(-c3ccccc3)c3cc(Cl)ccc3[nH]c2=O)CC1 | 10.2% (inactive) | 
NS(=O)(=O)c1ccc(N=Nc2c[nH]c(=O)c(O)c2)cc1 | -19.5% [at 11.4 µM] (inactive) | 
Nc1ncc(-c2ccccc2)n1CC1CCCO1 (stereo not given) |  | 7.08 µM (active)
C[C@H](O/N=C1/[C@H]2O[C@@H]2[C@@H](O)[C@H]2[C@H]1CCn1c(=O)n(-c3ccccc3)c(=O)n12)c1cn([C@H]2COC[C@H]2O)nn1 | -7.71% [at 11.4 µM] (inactive) | 
COC(=O)N1CCC2(CCN(Cc3ccccc3OC)CC2)CC1 | -11.5% (inactive) | 
COC(=O)[C@@]1(Cc2ccc(F)cc2)[C@@H]2[C@@H](CC(=O)[C@H]2CC(=O)C(=O)N(C)C)CN1C(=O)c1ccccc1 |  | 6.31 µM (active)
COc1ccccc1-c1cncnc1N1CCN(C)CC1 |  | 2.51 µM (active)
CC1(CCC#N)N=C(SCCC#N)N(c2ccccc2)C1=O (stereo not given) | 4.2% (inactive) | 
O=C(NOC(=O)c1cc(Br)ccc1Cl)c1cccs1 | 8.25% (inactive) | 
Cc1noc(C)c1COc1cccc(C(=O)OCC(=O)N2CC(=O)Nc3ccccc32)c1 |  | 4.47 µM (active)
O=C(O)C1=C/C(=C(/c2ccccc2)c2cc(C(=O)O)c(O)c3ccccc23)c2ccccc2C1=O | 6.76% [at 11.4 µM] (inactive) and -24.1% [at 11.4 µM] (inactive) | 
Cc1ccccc1-c1nc(NCc2cccnc2)c2ccccc2n1 |  | 0.501 µM (active)
COC(=O)c1sccc1NC(=O)CSc1ccc(Cl)cc1 | -2.63% [at 2.29 µM] (inactive) | 
O=C(NCCc1ccc(Cl)cc1)C1CCN(S(=O)(=O)N2CCC3(CC2)OCCO3)CC1 |  | 3.55 µM (active)
Cc1ccccc1-c1nc(N2CCOCC2)c2ccccc2n1 |  | 15.8 µM (active)
CCOC(=O)C1=NNC2(c3ccc(Cl)cc3)C(=O)N(c3cc(C)cc(C)c3)C(=O)C12 (stereo not given) |  | 2.24 µM (active)
O=C(COc1ccc2ccccc2c1)Nc1ccc(Cc2ccncc2)cc1 |  | 0.708 µM (active)
CC(C)(C)CNCCO | -3.67% [at 11.4 µM] (inactive) | 
O=c1[nH]c2cc(Cl)ccc2c(O)c1-c1cccc(Oc2ccccc2)c1 | -19.3% (inactive) | 
